This is a sample that favours compounds with a hit; in the whole collection about 1.6% have one here.
KCNQ2 inh: blocks the rat KCNQ2 potassium channel; O88943; CHO-K1 KCNQ2, FluxOR thallium flux, 20 min; active compounds read low; B-score at 10 µM; 310,000 tested, 1.1% active;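 active means fluorescence ratio B-score at most minus 3 library SDs, with starting brightness B-score within 2 library SDs, cut at about -5.5 in these data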
KCNQ2 enhance: KCNQ2 (rat) channel potentiation | CHO-K1 KCNQ2, FluxOR thallium flux fluorescence; active compounds read high | B-score at 10 µM | 310,000 tested, 0.54% active;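 active means fluorescence ratio B-score at least 3 SD of library B-scores, with initial fluorescence B-score within 3 of them, cut at about 5.3 in these data; same plate scores as AID 2156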;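 further: B-score of peak minus minimum over baseline fluorescence ratio after K+ and Tl+ stimulus; positive B-score means potentiation of KCNQ2 with more thallium influx and brighter signal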
KCNQ2 block conf: confirmation of rat KCNQ2 potassium channel inhibitors. shares compounds with KCNQ2 inh. activity change, negative = inhibition, % at 10 µM. KCNQ2-expressing cells, thallium flux, inhibition; active compounds read low. 1,000 tested, 57% active;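 further: 0% = vehicle wells and values are ratio percent relative to vehicle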
KCNQ1 spec: selectivity of KCNQ2 inhibitors against human KCNQ1; 1,000 tested, 15% active; activity change, negative = inhibition, % at 10 µM; shares compounds with KCNQ2 inh; KCNQ1-expressing cells, FluxOR thallium flux fluorescence; active compounds read low;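 active means activity change at least 3 SD of negative controls below their mean in both duplicate wells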;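 further: CHO cells stably transfected with KCNQ1 and depolarized by potassium stimulus; peak minus minimum fluorescence over baseline after thallium addition; 0% = vehicle negative control and -100% = blank without thallium stimulus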
Target sequence (P51787 whole entry, looked up): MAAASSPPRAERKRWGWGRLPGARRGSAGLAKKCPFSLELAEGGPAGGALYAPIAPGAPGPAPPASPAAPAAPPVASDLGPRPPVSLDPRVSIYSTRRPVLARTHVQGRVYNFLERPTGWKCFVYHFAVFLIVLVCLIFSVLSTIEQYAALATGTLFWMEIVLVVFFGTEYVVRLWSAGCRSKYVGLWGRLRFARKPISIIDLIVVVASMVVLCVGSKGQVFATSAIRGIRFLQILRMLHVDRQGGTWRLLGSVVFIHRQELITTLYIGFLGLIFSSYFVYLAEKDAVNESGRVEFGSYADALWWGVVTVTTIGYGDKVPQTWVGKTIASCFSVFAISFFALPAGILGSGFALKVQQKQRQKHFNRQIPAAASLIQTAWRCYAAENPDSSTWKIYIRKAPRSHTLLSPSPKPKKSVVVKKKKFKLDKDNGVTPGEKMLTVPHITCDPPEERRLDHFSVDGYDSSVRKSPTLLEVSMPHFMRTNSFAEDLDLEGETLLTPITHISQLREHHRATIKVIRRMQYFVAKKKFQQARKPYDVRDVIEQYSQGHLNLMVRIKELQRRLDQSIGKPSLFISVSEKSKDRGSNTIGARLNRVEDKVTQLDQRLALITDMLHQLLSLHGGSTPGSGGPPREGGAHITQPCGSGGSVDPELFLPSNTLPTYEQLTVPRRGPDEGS
CHO parental ctr: counter-screen for KCNQ2 inhibitors: effect in parental CHO cells; AID 493029; activity change, % at 10 µM; thallium flux counter-screen; active compounds read low; 1,000 tested, 14% active; shares compounds with KCNQ2 inh;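 further: 0% = vehicle negative controls with stimulus buffer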
KCNQ2 patch conf: rat KCNQ2 inhibition confirmed by electrophysiology | AID 588531 | 550 tested, 49% active | shares compounds with KCNQ2 inh | KCNQ2-expressing cells, automated patch clamp current | calls only at 10 µM
* = called active by the depositor. Unless noted, how the calls were made is not given here.

How did CCOC(=O)c1cnc(-n2nc(C)cc2C)nc1NC do in these assays?
KCNQ2 inh: inactive; KCNQ2 enhance: 0.03

How did COc1ccccc1OCC(=O)N(Cc1nc(-c2ccc(Cl)cc2)no1)C(C)C do in these assays?
KCNQ2 inh: inactive

Results for CCc1cccc(C)c1NC(=O)COC(=O)C1CCN(S(=O)(=O)c2ccccc2)CC1 ?
KCNQ2 inh: inactive; KCNQ2 enhance: 1.9

How did CCOC(=O)Cc1csc(NC(=O)CSc2nccn2C)n1 do in these assays?
KCNQ2 inh: inactive

What do the screens show for `CS(=O)(=O)N(CC(=O)O)Cc1cccc(CN(CC(=O)O)S(C)(=O)=O)c1`?
KCNQ2 inh: inactive

What do the screens show for `O=C(c1cn(-c2ccccc2)nc1-c1cccs1)N(CCO)Cc1ccccc1`?
KCNQ2 inh: -7.5*; KCNQ2 enhance: -7.5; KCNQ2 block conf: inactive; KCNQ1 spec: inactive; CHO parental ctr: inactive

What do the screens show for `O=C(COc1ccc(F)cc1Cl)Nc1ccccc1C(=O)N1CCCCC1`?
KCNQ2 inh: -8.6*; KCNQ2 enhance: -8.6; KCNQ2 block conf: -22%*; KCNQ1 spec: inactive; CHO parental ctr: inactive; KCNQ2 patch conf: active

How did Cc1cc(NC(=O)C2CC(=O)N(c3ccc(Cl)cc3)C2)no1 (stereo not given) do in these assays?
KCNQ2 inh: inactive; KCNQ2 enhance: 1.1

How did CCOC(=O)N1CCN(C(=O)c2ccc3c(c2)N(Cc2ccccc2)CCS3)CC1 do in these assays?
KCNQ2 inh: inactive

What do the screens show for `COc1cc(CNCc2ccccc2)cc(Cl)c1OC`?
KCNQ2 inh: inactive; KCNQ2 enhance: 0.24

What do the screens show for `O=[N+]([O-])c1ccc(O)c2cccnc12`?
KCNQ2 inh: inactive; KCNQ2 enhance: 1

Results for Nc1nnc(CSCc2cccc(Br)c2)s1 ?
KCNQ2 inh: inactive; KCNQ2 enhance: 1.9

Results for C=C(C)c1cccc(C(C)(C)NC(=O)Nc2nncs2)c1 ?
KCNQ2 inh: inactive

How did O=C(Cc1ccc(S(=O)(=O)N2CCOCC2)s1)Oc1ccc(F)cc1 do in these assays?
KCNQ2 inh: inactive

How did COc1cc(/C=N/NC(=O)c2cccc([N+](=O)[O-])c2)cc(OC)c1O do in these assays?
KCNQ2 inh: inactive; KCNQ2 enhance: 1.9

How did COc1ccc(Cl)cc1NC(=O)C(C)N(C)Cc1cccc(Cl)c1Cl (stereo not given) do in these assays?
KCNQ2 inh: -7.3*; KCNQ2 enhance: -7.3; KCNQ2 block conf: inactive; KCNQ1 spec: inactive; CHO parental ctr: inactive

Results for O=C(NC(=S)NCc1ccc(-c2nc3ccccc3s2)cc1)c1ccco1 ?
KCNQ2 inh: inactive; KCNQ2 enhance: 0.1

Results for CC(=O)N1CC=CC1(CC(C)C)C(=O)NCCc1c[nH]c2ccccc12 (stereo not given) ?
KCNQ2 inh: inactive; KCNQ2 enhance: 0.88

Results for O=C(Nc1ccccc1)N1N=C(c2ccc(F)cc2)CC1c1ccc(F)cc1 (stereo not given) ?
KCNQ2 inh: -6.7*; KCNQ2 enhance: -6.7; KCNQ2 block conf: inactive; KCNQ1 spec: inactive; CHO parental ctr: inactive

What do the screens show for `Cc1cc(C)n2c(=O)c3ccc(Cl)cc3nc2c1C#N`?
KCNQ2 inh: inactive

Results for O=C(Cn1ccc(C(F)(F)F)n1)N=Nc1c(O)[nH]c2ccc(Br)cc12 ?
KCNQ2 inh: -9.3*; KCNQ2 enhance: -9.3; KCNQ2 block conf: -27%*; KCNQ1 spec: inactive; CHO parental ctr: inactive; KCNQ2 patch conf: active

Results for CCn1c(=O)c(C(=O)NCc2ccc(Cl)cc2)c(O)c2ccccc21 ?
KCNQ2 inh: -7.6*; KCNQ2 enhance: -7.6; KCNQ2 block conf: -25%*; KCNQ1 spec: inactive; CHO parental ctr: inactive; KCNQ2 patch conf: inactive

Results for O=S(=O)(c1ccc(Cl)s1)N1CCC(Cc2ccccc2)CC1 ?
KCNQ2 inh: -7.4*; KCNQ2 enhance: -7.4; KCNQ2 block conf: inactive; KCNQ1 spec: inactive; CHO parental ctr: inactive

How did Cc1ccc(S(=O)(=O)N2CC(C)N(C(=O)N3CCOCC3)C2C)cc1 (stereo not given) do in these assays?
KCNQ2 inh: inactive; KCNQ2 enhance: 0.79

Results for CCOc1ccc(NS(=O)(=O)c2cc(C(=O)N3CCC3)ccc2Cl)cc1 ?
KCNQ2 inh: inactive; KCNQ2 enhance: 0.16

What do the screens show for `COc1ccc(N2CCN(C(=O)CCc3ccccc3)CC2)cc1`?
KCNQ2 inh: inactive; KCNQ2 enhance: 0.06

Results for O=C1CN(CC(=O)NC2CCCc3ccccc32)CCN1 (stereo not given) ?
KCNQ2 inh: inactive; KCNQ2 enhance: 0.51

What do the screens show for `O=C(NCc1nnnn1-c1ccc(Cl)cc1)c1ccc(Br)o1`?
KCNQ2 inh: inactive

What do the screens show for `COc1ccc(C(CNC(=O)C(=O)Nc2ccc3c(c2)OCCO3)N2CCN(C)CC2)cc1` (stereo not given)?
KCNQ2 inh: inactive; KCNQ2 enhance: 0.8

Results for c1ccc(-c2nc(-c3nccc4ccccc34)oc2-c2ccccc2)cc1 ?
KCNQ2 inh: -8.6*; KCNQ2 enhance: -8.6; KCNQ2 block conf: inactive; KCNQ1 spec: inactive; CHO parental ctr: inactive

How did O=C(c1ccc(-c2ccccc2Cl)o1)N1CCN(S(=O)(=O)c2cccs2)CC1 do in these assays?
KCNQ2 inh: inactive

Results for O=S(=O)(/N=C(\Sc1ccccc1)c1ccccc1)c1ccc(Cl)cc1 ?
KCNQ2 inh: -6.9*; KCNQ2 enhance: -6.9; KCNQ2 block conf: inactive; KCNQ1 spec: inactive; CHO parental ctr: inactive

What do the screens show for `COc1ccc(NC(=O)CSc2nc(=O)n(CCN3CCOCC3)c3c2CCCC3)c(OC)c1`?
KCNQ2 inh: inactive

What do the screens show for `N#Cc1nc(COc2ccc(F)cc2)oc1N1CCC(Cc2ccccc2)CC1`?
KCNQ2 inh: -8.9*; KCNQ2 enhance: -8.9; KCNQ2 block conf: -42%*; KCNQ1 spec: -42%*; CHO parental ctr: -32%*; KCNQ2 patch conf: inactive

What do the screens show for `CCc1nnc(NC(=O)c2cc(-c3cccnc3)nc3ccccc23)s1`?
KCNQ2 inh: inactive; KCNQ2 enhance: 1

Results for Oc1c(Cl)cc(Cl)cc1/C=N/c1nc(-c2ccc(Cl)cc2)cs1 ?
KCNQ2 inh: inactive; KCNQ2 enhance: 2.2

How did C/C(=N\Nc1nc(N2CCCCCC2)nc(N2CCCCCC2)n1)c1ccccc1 do in these assays?
KCNQ2 inh: -9.2*; KCNQ2 enhance: -9.2; KCNQ2 block conf: -28%*; KCNQ1 spec: inactive; CHO parental ctr: inactive; KCNQ2 patch conf: active

Results for CC(C(=O)NCc1ccccc1)N1CCN(c2ccc(F)cc2)CC1 (stereo not given) ?
KCNQ2 inh: inactive; KCNQ2 enhance: 0.12

Results for Cc1cccc(N(C)S(=O)(=O)c2ccc(-c3cc(C)no3)s2)c1 ?
KCNQ2 inh: -7*; KCNQ2 enhance: -7; KCNQ2 block conf: inactive; KCNQ1 spec: inactive; CHO parental ctr: inactive

How did O=C(Nn1cnnc1)c1cc(Cl)cc(Cl)c1 do in these assays?
KCNQ2 inh: inactive; KCNQ2 enhance: 0.54

Screens from PubChem BioAssay.
